The structures appear in SMILES notation. Records with an inconclusive call do not appear. Calls of active or inactive are those of the source. Calls follow the shape of the dose curve; as a rule, active = well fitted curve in the direction sought with a large enough effect; inconclusive = small, poorly fitted or top-dose-only effect, or effect the other way, or another doubt; inactive = no such curve, though single readings can be large or run the other way.

Chain of Pyruvate kinase PKLR (Homo sapiens) (P30613 whole entry, looked up): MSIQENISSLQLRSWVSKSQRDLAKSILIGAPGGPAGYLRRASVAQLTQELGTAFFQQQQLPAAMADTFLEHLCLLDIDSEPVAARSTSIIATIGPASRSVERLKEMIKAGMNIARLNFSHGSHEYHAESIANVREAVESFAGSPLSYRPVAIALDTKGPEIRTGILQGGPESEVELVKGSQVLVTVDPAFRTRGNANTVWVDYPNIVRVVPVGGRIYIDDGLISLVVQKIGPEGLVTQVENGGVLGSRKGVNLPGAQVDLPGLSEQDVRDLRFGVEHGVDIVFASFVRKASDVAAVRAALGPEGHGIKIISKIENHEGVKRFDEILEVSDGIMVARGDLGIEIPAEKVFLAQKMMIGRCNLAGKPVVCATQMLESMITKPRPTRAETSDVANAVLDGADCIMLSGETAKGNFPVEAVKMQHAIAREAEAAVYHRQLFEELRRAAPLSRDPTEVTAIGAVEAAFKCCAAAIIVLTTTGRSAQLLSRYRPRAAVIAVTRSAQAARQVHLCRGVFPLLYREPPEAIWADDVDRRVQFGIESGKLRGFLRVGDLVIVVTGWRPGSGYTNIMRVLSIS

This assay has as its target Pyruvate kinase PKLR (Homo sapiens) (UniProt P30613). The assay is described as follows: Confirmation Concentration-Response Assay for Activators of Human Liver Pyruvate Kinase. The following applies: purified hPK-L, Kinase-Glo ATP luminescence, 1 h; series mostly up to 57.5 µM. The text has this:
Confirmatory assay NIH Chemical Genomics Center [NCGC] Matthew G. Vander Heiden, M.D., Ph.D. [Harvard Medical School, 77 Avenue Louis Pasteur, Boston, MA 02115] NCGC Assay Overview: Human pyruvate kinase liver (hPK-L) enzyme was supplied as a highly purified (>95% pure) preparation from Harvard Medical School and assayed for its ability to generate ATP from ADP using phosphoenolpyruvate (PEP) as a substrate. ATP generation was detected in a coupled reaction by luciferase-mediated luminescence, an ATP-dependent process. Pyruvate kinase substrates, PEP and ADP, were present in the assay at Km and approximately 10-fold below Km respectively. The enzyme was assayed at an intermediate level of activity to screen for both inhibitors and activators.
NCGC Assay Protocol Summary for L-isoform: Three uL of substrate mix (at r.t.) in assay buffer (50 mM Imidazole pH7.2, 50 mM KCl, 7 mM MgCl2, 0.01% Tween 20, 0.05% BSA) was dispensed into white solid bottom 1,536 well microtiter plates so that the final concentrations of substrates in the assay were 0.1 mM ADP and 0.5 mM PEP. 23 nL of compound were delivered by a pin tool and 1 uL of enzyme mix (final concentration of 0.1 nM) in assay buffer (4 degree Celsius) was added. Plates were incubated at room temperature for 1 hour. Two uL of detection mix (Kinase-Glo, Promega; at 4 degree Celsius protected from light) was added and luminescence read by a ViewLux (Perkin Elmer) at 1 second exposure/plate. Data were normalized to the uninhibited (row 31). Additionally, a no enzyme and 5-fold enzyme control was dispensed in row 32, split equally between the two conditions.
`Cn1ccc2cc(S(=O)(=O)N3CCN(S(=O)(=O)c4c(F)cccc4F)CC3)ccc21`: the call was inactive. `COc1ccc(S(=O)(=O)N2CCN(S(=O)(=O)c3c(F)cccc3F)CC2)cc1`: the outcome was inactive. Turning to `N#Cc1ccc(S(=O)(=O)N2CCN(S(=O)(=O)c3ccc4c(c3)OCCO4)CC2)cc1`, the compound was called inactive. Under `Cc1cc2c(s1)c1cnn(Cc3ccc(F)cc3)c(=O)c1n2C` stands “inactive”; under `CSc1cc2c(s1)c1cnn(Cc3ccccc3F)c(=O)c1n2C`, “inactive”; under `O=S(=O)(c1c(F)cccc1F)N1CCN(S(=O)(=O)c2c(F)cccc2F)CC1`, “inactive”.

As for `Cc1cc2c(s1)c1cnn(Cc3ccccc3)c(=O)c1n2C`, the result was inactive. Turning to `Cc1cc2c(s1)c1cnn(Cc3c(F)cccc3F)c(=O)c1n2C`, the outcome was inactive. Consider `COc1ccc(S(=O)(=O)N2CCN(S(=O)(=O)c3ccc(OC)cc3)CC2)cc1`, for which the result was inactive.

Take `C[C@@H]1CN(S(=O)(=O)c2ccc3c(c2)OCCO3)CCN1S(=O)(=O)c1c(F)cccc1F`: the compound was classed as inactive. Turning to `COc1ccc(S(=O)(=O)N2CCN(S(=O)(=O)c3ccc4c(c3)OCCO4)CC2)cc1`, the outcome was inactive.

On to `O=C(c1ccc2c(c1)OCCO2)N1CCN(S(=O)(=O)c2c(F)cccc2F)CC1`, for which the call was inactive. Take `COc1cc2c(s1)c1cnn(Cc3ccccc3F)c(=O)c1n2C`: the result was inactive. As to `O=S(=O)(NC1CCN(S(=O)(=O)c2ccc3c(c2)OCCO3)CC1)c1c(F)cccc1F`, the outcome was inactive. As for `COc1cc(F)c(S(=O)(=O)N2CCN(S(=O)(=O)c3ccc4c(c3)OCCO4)CC2)c(F)c1`, the compound was called inactive. `Cc1cc2c(s1)c1cnn(Cc3ccc(Cl)cc3)c(=O)c1n2C`: the outcome was inactive.

Regarding `Cc1cc2c(s1)c1cnn(Cc3cccc(F)c3)c(=O)c1n2C`, the call was inactive.

In the case of `O=S(=O)(c1ccc2c(c1)OCCO2)N1CCN(S(=O)(=O)c2cccc[n+]2[O-])CC1`, the outcome was inactive.

`Cc1cc2c(s1)c1cnn(Cc3ccc(C(C)C)cc3)c(=O)c1n2C`: the compound was classed as inactive. In the case of `O=S(=O)(c1ccc2c(c1)OCO2)N1CCN(S(=O)(=O)c2c(F)cccc2F)CC1`, the call was inactive. For the compound `Cn1c2cc([N+](=O)[O-])sc2c2cnn(Cc3ccccc3F)c(=O)c21`, the compound was called inactive. `Cc1cc2c(s1)c1cnn(Cc3ccc(S(C)(=O)=O)cc3)c(=O)c1n2C`: the compound was called inactive. For `COc1ccc(Cn2ncc3c4sc(C)cc4n(C)c3c2=O)cc1`, the compound was called inactive. Under `Cn1c2cc(C#N)sc2c2cnn(Cc3ccccc3F)c(=O)c21` stands “inactive”; under `Cc1cc2c(s1)c1cnn(Cc3ccc(F)c(F)c3F)c(=O)c1n2C`, “inactive”; under `CC(=O)c1cc2c(s1)c1cnn(Cc3ccccc3F)c(=O)c1n2C`, “inactive”. Take `CCCc1cc(F)c(S(=O)(=O)N2CCN(S(=O)(=O)c3ccc4c(c3)OCCO4)CC2)cc1F`: the call was inactive. Under `Cc1cc2[nH]c3c(=O)n(Cc4ccccc4F)ncc3c2s1` stands “inactive”. To `O=S(=O)(NCCNS(=O)(=O)c1c(F)cccc1F)c1ccc2c(c1)OCCO2` belongs “inactive”; to `Cc1cc2c(s1)c1cnn(Cc3cccc(Cl)c3)c(=O)c1n2C`, “inactive”.

For `CCCCCn1ncc2c3sc(C)cc3n(C)c2c1=O`, the result was inactive. On to `Cc1cc2c(s1)c1cnn(Cc3ccc(F)cc3F)c(=O)c1n2C`, for which the outcome was inactive. `Cn1c2ccsc2c2cnn(Cc3ccccc3F)c(=O)c21`: the compound was classed as inactive. For `COC(=O)c1cc2c(s1)c1cnn(Cc3ccccc3F)c(=O)c1n2C`, the result was inactive.

In the case of `COc1ccc(Cn2ncc3c4sc(C)cc4n(C)c3c2=O)cc1F`, the compound was classed as inactive. To `O=C(CN1C(=O)N/C(=C\c2cccn2-c2cccc(C(=O)O)c2)C1=O)Nc1ccccc1F` belongs “inactive”; to `Cn1c2cc(C=O)sc2c2cnn(Cc3ccccc3F)c(=O)c21`, “inactive”; to `Cc1cc2c(s1)c1cnn(Cc3ccccc3Cl)c(=O)c1n2C`, “inactive”.

As to `Cc1cc2c(s1)c1c(C)nn(Cc3ccccc3F)c(=O)c1n2C`, the compound was classed as inactive. To `O=S(=O)(c1ccc2c(c1)OCCO2)N1CCN(S(=O)(=O)c2ccc3c(c2)OCCO3)CC1` belongs “inactive”.
